The record followed here is PubChem BioAssay (NCI).

Assay [1] is described as follows: NCI Yeast Anticancer Drug Screen. Data for the rad50 strain (AID 155).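 Further: 0% = growth of vehicle-only cultures of the same strain.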 The following applies: S. cerevisiae rad50 strain growth inhibition, hits give high values. The gist of the method: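 A DNA repair-deficient yeast mutant serves as the test organism; compound-induced growth inhibition is calculated against vehicle-treated cells.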
Assay [2] can be described thus: NCI Yeast Anticancer Drug Screen. Data for the mec2-1 strain (AID 157). Conditions: S. cerevisiae mec2-1 strain, hits give high values. Put shortly: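 Growth inhibition is read against vehicle-treated controls after compound exposure of the mec2-1 yeast strain, which is defective in DNA damage repair or cell cycle control.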
Assay [3] is described as follows: NCI Yeast Anticancer Drug Screen. Data for the sgs1 mgt1 strain (AID 161).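 Further: 0% = growth of cultures given vehicle only.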 The following applies: S. cerevisiae sgs1 mgt1 strain, hits give high values. Put shortly: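 Growth of a repair-deficient yeast mutant was monitored after compound treatment and expressed as inhibition relative to vehicle-treated cultures.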
Assay [4] can be described thus: NCI Yeast Anticancer Drug Screen. Data for the cln2 rad14 strain (AID 165).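 Further: 0% = growth equal to vehicle treated cultures.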 The following applies: S. cerevisiae cln2 rad14 strain, hits give high values. The gist of the method: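 Growth inhibition, relative to vehicle-treated controls, is the read-out. The test organism is a yeast strain with defined genetic alterations, cln2 rad14.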
The nature of assay [5]: NCI Yeast Anticancer Drug Screen. Data for the bub3 strain (AID 167). Conditions: S. cerevisiae bub3 mutant strain, hits give high values. Put shortly:
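Inhibition values come from growth of compound-treated mutant yeast normalised to vehicle-treated controls.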

Assay [6] is described as follows: NCI Yeast Anticancer Drug Screen. Data for the mlh1 rad18 strain (AID 175). Conditions: S. cerevisiae mlh1 rad18 strain growth inhibition, hits give high values. The gist of the method: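 Cells of a genetically altered yeast strain, deficient in DNA damage repair, were treated with compound. Their growth was then compared with that of vehicle-treated cultures to give inhibition.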

Where [7] appears, read: at 5.0 µM (retest, dose inferred, filed as 0.5).
The mark [8] stands for this setting: at 50.0 µM (retest, dose inferred, filed as 5.0).

The panel holds about 79,000 compounds, 15% with a hit somewhere; the sample as a whole holds those more often. Values without a mark were called inactive. The source made the active and inactive calls. No stated cut-off is given here; in the data, active means growth inhibition above about 70%; inactive means the rest.

In the case of `CS(=O)(=O)C(=Cc1ccccc1Cl)S(C)(=O)=O`, the growth inhibition is 30% in assay [1] (setting [7]); 57% in assay [1] (setting [8]); -12.7% in assay [1] (at 50.0 µM); 20% in assay [2] (setting [7]); 29% in assay [2] (setting [8]); -1.65% in assay [2] (at 50.0 µM). In addition, the growth inhibition in assay [3] (setting [7]) was 11%; in assay [3] (setting [8]), 7%; in assay [3] (at 50.0 µM), 4.05%; in assay [4] (setting [7]), 2%; in assay [4] (setting [8]), 13%; in assay [4] (at 50.0 µM) it was 12.1%. Moreover, the growth inhibition in assay [5] (setting [7]) is 0%; in assay [5] (setting [8]), 6%; in assay [5] (at 50.0 µM) it was 5%; in assay [6] (setting [7]), 38%; in assay [6] (setting [8]), 62%; in assay [6] (at 50.0 µM) it was -28.1%.
On to `C=C1CC(O)C2C(C[Se]c3ccccc3)C(=O)O[C@@H]2C2C(=C)[C@@H](O)CC12` (stereo not given in full), for which the growth inhibition was -3% in assay [1] (setting [7]); 27% in assay [1] (setting [8]); 46.4% in assay [1] (at 50.0 µM); 1% in assay [2] (setting [7]); 36% in assay [2] (setting [8]); 52.1% in assay [2] (at 50.0 µM). For the same compound, the growth inhibition in assay [3] (setting [7]) was 0%; in assay [3] (setting [8]), 43%; in assay [3] (at 50.0 µM), 29.6%; in assay [4] (setting [7]), -5%; in assay [4] (setting [8]) it was 5%; in assay [4] (at 50.0 µM), -13.3%. The growth inhibition was -9% in assay [5] (setting [7]); 11% in assay [5] (setting [8]); 30.2% in assay [5] (at 50.0 µM); -2% in assay [6] (setting [7]); 30% in assay [6] (setting [8]); 70.7% (active) in assay [6] (at 50.0 µM).
As for `CCCCCCCCCCCCCCCC1C(N)C(=O)N(C)N1C` (stereo not given), the growth inhibition in assay [1] (setting [7]) was -33%; in assay [1] (setting [8]) it was 96% (active); in assay [1] (at 50.0 µM), 89.7% (active); in assay [2] (setting [7]), -25%; in assay [2] (setting [8]), 97% (active); in assay [2] (at 50.0 µM), 91.2% (active). For the same compound, the growth inhibition in assay [3] (setting [7]) was -19%; in assay [3] (setting [8]) it was 95% (active); in assay [3] (at 50.0 µM), 91.7% (active); in assay [4] (setting [7]), -30%; in assay [4] (setting [8]), 94% (active); in assay [4] (at 50.0 µM), 88% (active). The growth inhibition in assay [5] (setting [7]) is -51%; in assay [5] (setting [8]), 95% (active); in assay [5] (at 50.0 µM), 89.5% (active); in assay [6] (setting [7]), -43%; in assay [6] (setting [8]), 95% (active); in assay [6] (at 50.0 µM), 90.4% (active).
Consider `Oc1cc2c(cc1C(c1ccc(Cl)cc1)N1CCOCC1)OCO2` (stereo not given), for which the growth inhibition is 1% in assay [1] (setting [7]); 98% (active) in assay [1] (setting [8]); 99% (active) in assay [1] (at 50.0 µM); -1% in assay [2] (setting [7]); 99% (active) in assay [2] (setting [8]); 99.2% (active) in assay [2] (at 50.0 µM). Also, the growth inhibition in assay [3] (setting [7]) is 7%; in assay [3] (setting [8]), 99% (active); in assay [3] (at 50.0 µM), 99% (active); in assay [4] (setting [7]), -8%; in assay [4] (setting [8]), 83% (active); in assay [4] (at 50.0 µM), 96.5% (active). Further, the growth inhibition in assay [5] (setting [7]) is -7%; in assay [5] (setting [8]), 98% (active); in assay [5] (at 50.0 µM) it was 98.9% (active); in assay [6] (setting [7]) it was 0%; in assay [6] (setting [8]) it was 99% (active); in assay [6] (at 50.0 µM) it was 98.8% (active).
On to `CCCCCCCCCCCCOC(=O)C[N+]1(C)CCCCC1`, for which the growth inhibition was 92% (active) in assay [1] (setting [7]); 99% (active) in assay [1] (setting [8]); 43.5% in assay [1] (at 50.0 µM); 93% (active) in assay [2] (setting [7]); 99% (active) in assay [2] (setting [8]); 99.8% (active) in assay [2] (at 50.0 µM). The growth inhibition in assay [3] (setting [7]) was 99% (active); in assay [3] (setting [8]) it was 99% (active); in assay [3] (at 50.0 µM), 39.4%; in assay [4] (setting [7]), 67%; in assay [4] (setting [8]), 99% (active); in assay [4] (at 50.0 µM), 98.5% (active). The growth inhibition was 99% (active) in assay [5] (setting [7]); 99% (active) in assay [5] (setting [8]); 99.7% (active) in assay [5] (at 50.0 µM); 33% in assay [6] (setting [7]); 99% (active) in assay [6] (setting [8]); 99.5% (active) in assay [6] (at 50.0 µM).
`CC1=C(C(=O)Nc2ccc([N+](=O)[O-])cc2)C(c2ccccc2F)C(C(=O)Nc2ccc([N+](=O)[O-])cc2)=C(C)N1`: the growth inhibition in assay [1] (setting [7]) is 19%; in assay [1] (setting [8]), 19%; in assay [1] (at 50.0 µM) it was 56.4%; in assay [2] (setting [7]) it was 5%; in assay [2] (setting [8]) it was 5%; in assay [2] (at 50.0 µM) it was 74.3% (active). Moreover, the growth inhibition was 2% in assay [3] (setting [7]); 2% in assay [3] (setting [8]); 52% in assay [3] (at 50.0 µM); 6% in assay [4] (setting [7]); 6% in assay [4] (setting [8]); 64% in assay [4] (at 50.0 µM). For the same compound, the growth inhibition in assay [5] (setting [7]) was -1%; in assay [5] (setting [8]), -1%; in assay [5] (at 50.0 µM), 60%; in assay [6] (setting [7]), -2%; in assay [6] (setting [8]) it was -2%; in assay [6] (at 50.0 µM), 28.1%.
Take `CCOC(=O)/C(=C/c1ccccc1Br)P(=O)(OCC)OCC`: the growth inhibition was 7% in assay [1] (setting [7]); 39% in assay [1] (setting [8]); 71.2% (active) in assay [1] (at 50.0 µM); -6% in assay [2] (setting [7]); 60% in assay [2] (setting [8]); 35.8% in assay [2] (at 50.0 µM). Moreover, the growth inhibition in assay [3] (setting [7]) was -12%; in assay [3] (setting [8]), 38%; in assay [3] (at 50.0 µM), 41.9%; in assay [4] (setting [7]), 18%; in assay [4] (setting [8]), 53%; in assay [4] (at 50.0 µM) it was 33.5%. Besides, the growth inhibition in assay [5] (setting [7]) is -2%; in assay [5] (setting [8]), 85% (active); in assay [5] (at 50.0 µM), 61.3%; in assay [6] (setting [7]), -18%; in assay [6] (setting [8]), 74% (active); in assay [6] (at 50.0 µM), 30%.
For `Cc1ccc2c(c1)C(O)(c1ccccc1)CCS2` (stereo not given), the growth inhibition in assay [1] (setting [7]) is 87% (active); in assay [1] (setting [8]) it was 95% (active); in assay [1] (at 50.0 µM), 90.2% (active); in assay [2] (setting [7]), 58%; in assay [2] (setting [8]), 97% (active); in assay [2] (at 50.0 µM), 77.2% (active). Moreover, the growth inhibition was 86% (active) in assay [3] (setting [7]); 97% (active) in assay [3] (setting [8]); 91.8% (active) in assay [3] (at 50.0 µM); 16% in assay [4] (setting [7]); 96% (active) in assay [4] (setting [8]); 71.2% (active) in assay [4] (at 50.0 µM). Moreover, the growth inhibition in assay [5] (setting [7]) is 46%; in assay [5] (setting [8]), 96% (active); in assay [5] (at 50.0 µM), 86.8% (active); in assay [6] (setting [7]) it was 66%; in assay [6] (setting [8]) it was 94% (active); in assay [6] (at 50.0 µM), 94.3% (active).
Regarding `CC12CCC(O)CC1=CCC1C2CCC2(C)c3nc(C#N)c(=N)n(O)c3CC12` (stereo not given), the growth inhibition in assay [1] (setting [7]) is 12%; in assay [1] (setting [8]) it was 96% (active); in assay [1] (at 50.0 µM), 98.5% (active); in assay [2] (setting [7]) it was 0%; in assay [2] (setting [8]), 71% (active); in assay [2] (at 50.0 µM), 98.7% (active). In addition, the growth inhibition in assay [3] (setting [7]) was 6%; in assay [3] (setting [8]) it was 93% (active); in assay [3] (at 50.0 µM) it was 99.2% (active); in assay [4] (setting [7]) it was 4%; in assay [4] (setting [8]) it was 89% (active); in assay [4] (at 50.0 µM), 98.5% (active). Further, the growth inhibition in assay [5] (setting [7]) was 1%; in assay [5] (setting [8]), 81% (active); in assay [5] (at 50.0 µM), 98% (active); in assay [6] (setting [7]), 44%; in assay [6] (setting [8]), 85% (active); in assay [6] (at 50.0 µM) it was 99.2% (active).
Consider `CC1C2CC(C(S(=O)(=O)N3CCOCC3)/C2=N\O)C1(C)C` (stereo not given), for which the growth inhibition in assay [1] (setting [7]) was -4%; in assay [1] (setting [8]), -14%; in assay [1] (at 50.0 µM), 88.2% (active); in assay [2] (setting [7]), -12%; in assay [2] (setting [8]), -31%; in assay [2] (at 50.0 µM), 92.2% (active). In addition, the growth inhibition in assay [3] (setting [7]) is -4%; in assay [3] (setting [8]), -4%; in assay [3] (at 50.0 µM) it was 86.5% (active); in assay [4] (setting [7]), -20%; in assay [4] (setting [8]), 20%; in assay [4] (at 50.0 µM) it was 89.2% (active). Further, the growth inhibition is 0% in assay [5] (setting [7]); -19% in assay [5] (setting [8]); 89.9% (active) in assay [5] (at 50.0 µM); 16% in assay [6] (setting [7]); -18% in assay [6] (setting [8]); 83.2% (active) in assay [6] (at 50.0 µM).
